Test results reported in PubChem BioAssay (NCATS).
Records with an inconclusive call do not appear. Where a call stands in place of a potency, no number is given. Active and inactive are the calls of the source. The call rests on the fitted dose curve; in most records, active means well fitted inhibition curve with a large enough effect; inconclusive means small, poorly fitted or top-dose-only effect; inactive means flat fitted curve, though single readings scatter.

The compounds below were run against Calcium and integrin-binding protein 1 (Homo sapiens) (UniProt Q99828) (assay: Primary qHTS for Identification of Calcium Integrin Binding Protein 1 (CIB1) Competitor (AID 1508620; further: top concentration of the series differs between compounds)). Conditions: CIB1-GST / FITC-alphaIIb peptide fluorescence polarization; series mostly up to 114 µM.
Sequence of Calcium and integrin-binding protein 1 (Homo sapiens) (Q99828 whole entry, looked up): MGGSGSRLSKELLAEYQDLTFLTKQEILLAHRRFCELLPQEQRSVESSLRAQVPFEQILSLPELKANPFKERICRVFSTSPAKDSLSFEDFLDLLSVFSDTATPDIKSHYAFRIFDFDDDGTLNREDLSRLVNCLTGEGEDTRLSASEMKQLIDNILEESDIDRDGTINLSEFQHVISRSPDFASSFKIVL
Method in brief: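 Fluorescence polarization competition: GST-tagged CIB1 (1 uM final) preincubated with compound 15 min at room temperature, then FITC-labelled alphaIIb peptide (100 nM final) added. After 15 min at room temperature, polarization read at Ex 480/Em 540.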

Row | Structure (SMILES) | Potency
1 | Fc1cc(Nc2nc(-c3ccncc3)nc3ccccc23)ccc1-c1ccncc1 | inactive
2 | Cn1c2cc(Br)sc2c2cnn(Cc3ccc(F)cc3)c(=O)c21 | inactive
3 | COc1cccc(C2c3c(ncn(-c4ccccc4C(C)(C)C)c3=N)Oc3ccc4ccccc4c32)c1 (stereo not given) | inactive
4 | N#CN1CCC(NC(=O)c2ccc(F)cc2)CC1 | inactive
5 | NC(=O)C1CCN(c2nc(-c3cccc(Br)c3)cs2)CC1 | inactive
6 | Cn1nnnc1Sc1ncnc2scc(-c3cccc(S(C)(=O)=O)c3)c12 | inactive
7 | Cc1ccnc(NC(=S)N2CCN(c3ncc(C(F)(F)F)cc3Cl)CC2)c1 | inactive
8 | CCOC(=O)Nc1sc2c(c1C(N)=O)CCCC2 | inactive
9 | Nc1ccc(C(=O)Nc2ccc(-c3nc4ccccc4[nH]3)cc2)cc1Cl | inactive
10 | Oc1ccc(CNc2ccc(F)cc2Cl)c2cccnc12 | inactive
11 | O=C(OC/C=C/CSc1nnc(-c2cccc3ccccc23)o1)c1ccc(F)cc1 | inactive
12 | COc1ccc(C2=Nn3c(nnc3-c3cc(OC)cc(OC)c3)SC2)cc1 | inactive
13 | CC(=O)Nc1ccc(S(=O)(=O)N2CCN(S(=O)(=O)c3c(F)cccc3F)CC2)cc1 | inactive
14 | COc1cccc(CNc2ccc(S(=O)(=O)Nc3ncccn3)cc2)c1O | inactive
15 | COc1ccc2ncnc(NCc3cccs3)c2c1-c1ccc2c(c1)OCO2 | inactive
16 | CC(=O)c1ccc(NC(=O)c2cnn3c(C)cc(C)nc23)cc1 | inactive
17 | CC(Nc1nc(-c2ccccc2C(F)(F)F)nc2ccccc12)c1ccc(-c2ccncc2)cc1 (stereo not given) | inactive
18 | O=C(Nc1ccccc1)OCc1c(-c2ccccc2)no[n+]1[O-] | inactive
19 | O=C(Nc1ccc(-n2cncn2)c(F)c1)Nc1nnc(-c2ccncc2)s1 | inactive
20 | O=C(OCC#CCSc1nnc(-c2cccc3ccccc23)o1)c1csc2ccccc12 | inactive

Row | Structure (SMILES) | Potency
21 | Cc1ccc(OCCn2c(CCNC(=O)c3cccc4ccccc34)nc3ccccc32)cc1 | inactive
22 | Cc1csc(CNc2ncnc3ccc(-c4ccoc4)cc23)c1 | inactive
23 | CCOC(=O)c1ccoc1-c1ccc2ncnc(NCc3csc(C)n3)c2c1 | inactive
24 | O=C1CCc2cc(S(=O)(=O)Nc3ccccc3Cl)ccc2N1 | inactive
25 | Cc1noc(C)c1-c1ccc2ncnc(NCc3ccccc3F)c2c1 | inactive
26 | O=C(Nc1cccnc1)C1CCCCC1 | inactive
27 | Cc1ccc(NS(=O)(=O)c2ccc3c(c2)oc(=O)n3C)cc1C | inactive
28 | NC(=O)c1c(NC(=O)c2ccco2)sc2c1CCCC2 | inactive
29 | CC(=O)Nc1sc2c(c1-c1ccc3[nH]ccc3c1)CCNC2 | inactive
30 | Cc1ccc(NS(=O)(=O)c2ccc3c(c2)CC(=O)N3C)cc1C | inactive
31 | O=C(O)c1ccc(-c2nn3c(=O)cc(N4CCNCC4)nc3s2)cc1 | inactive
32 | COc1cccc(C(=O)NC2CCN(C#N)CC2)c1 | inactive
33 | O=C(Nc1ncc(Cc2ccc(C(F)(F)F)cc2)s1)c1cnc(-c2ccccc2)[nH]1 | inactive
34 | O=C(c1ccccc1O)N(Cc1ccccc1)Cc1cccs1 | inactive
35 | Cc1ccc(-c2csc(N3CCC(C(N)=O)CC3)n2)cc1 | inactive
36 | CNc1oc(-c2cccc(-c3ccccc3)c2)nc1C#N | inactive
37 | O=C(OCC#CCSc1nnc(-c2cccc3ccccc23)o1)c1ccncc1 | inactive
38 | O=C(Nc1cncc(O)c1)c1cccs1 | inactive
39 | COc1ccc(C2Nc3ccccc3C(=O)N2Cc2ccc(C(F)(F)F)cc2)cc1COc1ccc(NC(C)=O)cc1 (stereo not given) | inactive
40 | O=S1(=O)N=C(Oc2cccc(Br)c2)c2ccccc21 | inactive
